This is one part of the list. Values without a mark were called inactive. The source made the active and inactive calls.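 How the source made its calls: active means mean activation over replicate wells exceeds the adjusted hit threshold taken from the earlier primary screen (cut at about 20% in these data); inactive means the rest.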

In the experiment the target is cAMP-dependent protein kinase type I-alpha regulatory subunit (Bos taurus) (UniProt P00514). As to the kind of experiment: activators of PKA-R1A holoenzyme, confirmation, biochemical, fluorescence polarization, Cy5-IP20, triplicate (AID 504800).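 Further: 0% = holoenzyme mix with DMSO only and 100% = cGMP-activated control wells.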 The note with it: PKA-R1A holoenzyme dissociation, at 11.4 µM, active compounds read high. (In general: Fluorescence polarisation rises when a labelled molecule tumbles more slowly, as on binding a larger partner.)
Chain of cAMP-dependent protein kinase type I-alpha regulatory subunit (Bos taurus) (P00514 whole entry, looked up): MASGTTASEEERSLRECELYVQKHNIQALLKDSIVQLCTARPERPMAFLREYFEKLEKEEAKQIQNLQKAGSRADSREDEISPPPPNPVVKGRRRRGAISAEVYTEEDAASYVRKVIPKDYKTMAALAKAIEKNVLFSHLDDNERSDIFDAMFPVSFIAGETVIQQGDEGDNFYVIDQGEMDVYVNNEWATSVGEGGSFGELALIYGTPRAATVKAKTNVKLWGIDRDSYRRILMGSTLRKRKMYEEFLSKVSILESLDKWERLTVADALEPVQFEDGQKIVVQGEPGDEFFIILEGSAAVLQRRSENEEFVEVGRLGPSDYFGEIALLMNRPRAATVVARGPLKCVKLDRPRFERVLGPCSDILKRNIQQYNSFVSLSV
Consider `COc1ccc(CNc2nnnn2C)cc1`, for which the activation is 6.31%. As to `CCOc1cc(C(=O)Nc2c(C)ccc3nsnc23)cc(OCC)c1OCC`, the activation was -1.31%. With `O=C(Nc1ccc2c(c1)[C@@H]1C[C@@H](CC(=O)N3CCCCC3)O[C@@H](CO)[C@@H]1O2)NC1CCCCC1`, the activation is 4.17%. Then `COc1ccc(NC(=O)c2ccc(C#CC(C)(C)O)cc2)cc1`, with -0.53%; and `CCC(Oc1ccccc1C)C(=O)Nc1ccc(S(=O)(=O)Nc2cc(C)on2)cc1` (stereo not given), with 2.1%; and `COc1ccccc1N1CC(C(=O)Nc2nnc(SCC(=O)NC(C)C)s2)CC1=O` (stereo not given), with -1.21%.

As for `CCCC(=O)Nc1ncnc2c1ncn2[C@@H]1O[C@@H]2OP(=O)(O)OC[C@H]2[C@H]1OC(=O)CCC`, the activation was 43.8% (active).

`CN(C(=O)CSc1nnc(Nc2ccccc2)s1)C1CCS(=O)(=O)C1` (stereo not given): the activation was 1.24%.

Consider `Cc1ccc2nc3c(cc(C(=O)NCCc4ccccc4)c(=N)n3CC3CCCO3)c(=O)n2c1` (stereo not given), for which the activation is 4.46%.

For `N#Cc1ccccc1CN1C(=O)S/C(=C/c2cccn2-c2cccc(C(=O)O)c2)C1=O`, the activation is 26.8% (active).

Values taken from PubChem BioAssay AID504800 (The Scripps Research Institute Molecular Screening Center, 2011).
